The results in this text go back to ChEMBL document CHEMBL3988442, “University of Dundee, Small-Polar-MMV Screening Library” (2021).

The subject of the experiment is Trypanosoma brucei. Kind of experiment: Trypanosoma brucei 72 hour study. The format is functional, organism-based. Details: scale not given: in the data most compounds retested in dose-response had high values.

The structures appear in SMILES notation. Hit rate of the full screen: of about 66,000 compounds, about 960 (1.5%) showed an effect of 50% or more. This excerpt belongs to a sample that is enriched for strong results.

Consider `Cl.c1cc(NCc2ccncc2)nc(C2CCCN2)c1` (centres undefined), for which the “Percent Effect” value (30.3 µM, […]) was 7.613%. Take `CC(C)(C)c1ccc(-n2ncc3c2CCCC3N)cc1` (centres undefined): the “Percent Effect” value (30 µM, 30.03 µM) worked out at 97.82%. `Cc1cc(C)cc(-n2ncc3c2CCCC3N)c1` (centres undefined): for the setting “30 µM, 30.03 µM”, the “Percent Effect” value is given as -36.85%. The same measure, in the same setting: as for `Cc1ccc(-n2ncc3c2CCCC3N)cc1C` (centres undefined), the figure is -37.31%. Consider `CN(C)C(=O)C1CCN(C2CCN(CC3CC3)CC2)CC1.O=C(O)C(F)(F)F.O=C(O)C(F)(F)F`, for which the “Percent Effect” value (30.3 µM, […]) was -10.13%. As for `CCc1nc(C2CCCN2C(=O)c2ccc3c(c2)nnn3C)no1` (centres undefined), the “Percent Effect” value was -25.38% (10 µM) and -22.91% (30.3 µM, […]). As for `c1ccc(-c2nc(CN3CCCC3Cn3cncn3)no2)cc1` (centres undefined), for the setting “30.3 µM, […]”, the “Percent Effect” value was 6.98%. In the case of `CC1CCN(C(=O)C2CCN(c3ccc(Cl)cc3C#N)CC2)CC1`, the “Percent Effect” value (30.3 µM, […]) was 28.97%. As for `N#Cc1cc(Cl)ccc1N1CCN(C(=O)C2CCC2)CC1`, the “Percent Effect” value (30.3 µM, […]) is recorded as 81.04%.

Regarding `CCN(CC)C(=O)C1CCN(c2ccc(Cl)cc2C#N)CC1`, where the note is “30.3 µM, […]”, the “Percent Effect” value is -5.722%. For `O=C(O)C(F)(F)F.O=C(c1cccnc1)N1CCC2(CC1)COCCN(c1ncccn1)C2`, where the note is “30 µM, 30.03 µM”, the “Percent Effect” value is given as -13.17%. The same measure, in the same setting: under `COc1ccc(N2Cc3nc(N)ncc3C2=O)cc1Cl` stands -4.562%. Still for that read-out and setting: under `Cc1cc(S(=O)(=O)NCC(C)(C)N)c(F)cc1F.Cl` stands -16.3%. On the same count and under the same terms, as for `CC(C)Nc1nc2c(cc1C(=O)NCC1CC1)CCNCC2.O=C(O)C(F)(F)F.O=C(O)C(F)(F)F`, the figure is -26.83%; as for `CNC(=O)c1cc2c(nc1NCC1CC1)CCNCC2`, -38.29%; as for `CC(C)CNc1nc2c(cc1C(=O)NCC1CC1)CCNCC2`, 100.1%. Take `O=C(O)C(F)(F)F.O=C1CCCN1Cc1nnc2n1CCN(Cc1ccccn1)CC2`: the “Percent Effect” value (30.3 µM, […]) was -8.188%. On the same count and under the same terms, as for `Cc1cc(C[C@@H]2CCC[C@H]2NCc2c[nH]nc2-c2ccccc2)on1.O=C(O)CC(O)(CC(=O)O)C(=O)O`, the figure is 19.9%; as for `CNC(=O)c1cc2c(nc1NCC(C)C)CCN(C)CC2.O=C(O)C(F)(F)F.O=C(O)C(F)(F)F`, -104.3%.

Turning to `CNC(=O)c1cc2c(nc1NCC(C)C)CCN(c1ccncn1)CC2.O=C(O)C(F)(F)F`, under “30 µM, 30.03 µM”, the “Percent Effect” value is -20.72%. Regarding `CNC(=O)c1cc2c(nc1NCC(C)C)CCN(c1ncccn1)CC2.O=C(O)C(F)(F)F`, the “Percent Effect” value (30.3 µM, […]) turned out to be 98.85%. For `O=C(CSc1ccc2c(c1)OCCO2)NS(=O)(=O)c1ccccc1F`, the “Percent Effect” value (30 µM, 30.03 µM) is given as -24.23%. Consider `O=C(CSc1ccc(F)c(F)c1)NS(=O)(=O)c1ccc2c(c1)OCCO2`, for which the “Percent Effect” value (30 µM, 30.03 µM) is given as -8.026%. `O=C(CSc1ccc2c(c1)OCCO2)NS(=O)(=O)c1cc(F)ccc1F`: the “Percent Effect” value (30 µM, 30.03 µM) came to 61.54%.

For `CN1C(=O)CC(c2ccccc2)C12CCN(CC1CCOCC1)CC2.O=C(O)C(F)(F)F` (centres undefined), for the setting “30.3 µM, […]”, the “Percent Effect” value is on record as -3.358%. Take `O=C(O)C(F)(F)F.O=C(O)C(F)(F)F.O=c1cc(Cn2cncn2)nc2n1CCCN(CCN1CCCC1)C2`: under “30 µM, 30.03 µM”, the “Percent Effect” value was found to be 14.15%. Still for that read-out and setting: under `O=C(O)C(F)(F)F.O=c1cc(Cn2cncn2)nc2n1CCCN(Cc1ccc(F)cc1)C2` stands 27.77%; under `COCCN1CCCn2c(nc(Cn3cncn3)cc2=O)C1.O=C(O)C(F)(F)F`, 64.46%. Take `O=C(O)C(F)(F)F.c1cnc(NCc2nnn3c2CN(CC2CC2)CCC3)nc1`: the “Percent Effect” value (30.3 µM, […]) was -52.08%.

As for `Cc1nn(C)c(N(C)C)c1CNC1CCc2cc(F)ccc21.Cl` (centres undefined), the “Percent Effect” value (10 µM) was -39.72%. In the case of `Cn1cccc1C(=O)N1CCc2ncc(Cn3cccn3)n2CC1`, the “Percent Effect” value (30 µM, 30.03 µM) is recorded as 59.24%. Regarding `O=C(c1ccoc1)N1CCc2ncc(Cn3cccn3)n2CC1`, under “30.3 µM, […]”, the “Percent Effect” value is listed as -11.59%.

For `Cc1ccc(C(=O)N2CCc3ncc(Cn4cccn4)n3CC2)cn1`, the “Percent Effect” value (30.3 µM, […]) is on record as -7.438%.

As to `CS(=O)(=O)NCc1cncc2c1CCN(C(=O)c1cccnc1)C2.Cl.Cl`, the “Percent Effect” value (30.3 µM, […]) is -7.257%. For `COCC1CN(Cc2ccoc2)Cc2nnn(C)c21.O=C(O)C(F)(F)F` (centres undefined), the “Percent Effect” value (30 µM, 30.03 µM) is -46.26%. With `CCc1c(C)nc2cc(C3CCN(Cc4cccnc4)C3)nn2c1O` (centres undefined), the “Percent Effect” value (30.3 µM, […]) is 7.415%. Turning to `CCc1c(C)nc2cc(C3CCN(CCc4ccccc4)C3)nn2c1O` (centres undefined), the “Percent Effect” value (30.3 µM, […]) amounted to 58.63%. As for `CCc1c(C)nc2cc(C3CCN(Cc4cccc(F)c4)C3)nn2c1O` (centres undefined), where the note is “30.3 µM, […]”, the “Percent Effect” value amounted to 27.1%.
